Hits are enriched below; roughly 10% of the tested compounds scored in any of these assays.
GPT2 inhibitor – GPT2 alanine aminotransferase inhibition. Q8TD30. Recombinant GPT2, coupled pyruvate oxidase/HRP Amplex Red fluorescence. Potency, µM (highest dose often 57.7 µM), without a hit: at the highest dose activity change, negative = inhibition, usual class: inhibitors. actives 0.25% (n = 100,000). AID 1671188; note: nearly all actives have a fitted effect of over 60% in size
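GPT2 10ng/uL, a-KG 250uM, L-Ala 2mM, HEPES pH7.5 + 0.0001% Tween; 30 min RT. Then Amplex mix (PO/HRP/ThPP), 30 min RT dark, fluorescence. AOA 50uM used as positive control.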
HEK cytotox – HEK 293 cell cytotoxicity. actives 6.6% (n = 94,000). HEK 293 viability, ATP luminescence (CellTiter-Glo), 48-72 h. Potency, µM (titrated, usually from 115 µM), for the others: top-dose activity change, negative = cytotoxicity, most hits filed as inhibitors. AID 1345083; note: nearly all actives have a fitted effect of over 60% in size
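HEK 293 seeded at 250 cells/well receive compound via pintool. After 48 or 72 hr at 37 degree Celsius, 5% CO2 and 95% humidity, CellTiter-Glo is dispensed and luminescence read following 10 min at room temperature.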
FLuc inh – Photinus pyralis luciferase inhibition. P08659. purified P. pyralis luciferase, luminescence, biochemical. Potency, µM (doses to about 115 µM), hits mostly inhibitors. actives 2.5% (n = 76,000). AID 1347043; note: nearly all actives have a fitted effect of over 65% in size
Target sequence (P08659 whole entry, looked up): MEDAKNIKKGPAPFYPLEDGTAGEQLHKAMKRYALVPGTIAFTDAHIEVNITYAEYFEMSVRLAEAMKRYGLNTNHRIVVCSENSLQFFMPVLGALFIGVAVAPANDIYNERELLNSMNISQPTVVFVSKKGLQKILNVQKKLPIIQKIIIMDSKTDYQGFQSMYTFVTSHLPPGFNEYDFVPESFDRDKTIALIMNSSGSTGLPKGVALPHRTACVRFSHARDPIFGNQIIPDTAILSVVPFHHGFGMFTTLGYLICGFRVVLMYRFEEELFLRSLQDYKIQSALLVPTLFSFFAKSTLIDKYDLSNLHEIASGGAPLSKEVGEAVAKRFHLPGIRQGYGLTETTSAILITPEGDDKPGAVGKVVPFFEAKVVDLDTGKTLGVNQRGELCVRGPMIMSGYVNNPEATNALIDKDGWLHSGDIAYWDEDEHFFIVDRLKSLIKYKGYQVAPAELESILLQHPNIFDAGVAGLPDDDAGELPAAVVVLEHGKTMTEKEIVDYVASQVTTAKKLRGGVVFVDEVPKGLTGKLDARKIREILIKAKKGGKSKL
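Inhibitors were tested against purified firefly luciferase in a biochemical, low-substrate format (both substrates at 10uM) and luminescence measured with a CCD imager.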
NPR1 antag – antagonists of human natriuretic peptide receptor Npr1 | AID 1347048 | P16066 | actives 1.6% (n = 76,000) | Potency, µM (top dose mostly 46.3 µM), for the others: at the top dose activity change, negative = inhibition, hits mostly inhibitors | HEK293 hNpr1 GloSensor cGMP, ANP-stimulated luminescence; calls by dose curve; note: nearly all actives have a fitted effect of over 60% in size
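HEK293 cells stably expressing human Npr1 and cGMP GloSensor pGS-40F, loaded 2 h with 2% GloSensor reagent, given compound 30 min at room temperature. Luminescence read before and 20 min after 0.1 nM hNppA.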
NIH3T3 tox – NIH 3T3 cell cytotoxicity | actives 4.3% (n = 94,000) | Potency, µM (series often up to 96.7 µM), for inactives: at the top dose activity change, negative = cytotoxicity, usual class: inhibitors | NIH 3T3 viability, CellTiter-Glo ATP luminescence, 48-72 h; note: nearly all actives have a fitted effect of over 55% in size
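Cells were seeded at 400 per well, treated with pin-transferred compound, and kept 48 or 72 hr at 37 °C before CellTiter-Glo addition and luminescence imaging of cellular ATP.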
Active calls of the source: *; i = inactive; u = inconclusive; x = no result shown; [ ] = dose if it differs, or a comment. Unless noted, calls come from the whole dose curve; as a rule, active = well fitted curve in the direction sought with a large enough effect; inconclusive = small, poorly fitted or top-dose-only effect, or another doubt; inactive = no such curve, though single readings can be large; an effect the other way counts as inactive or inconclusive. % is set by controls: 0 for no effect and ±100 for the full control effect; potency is the fitted concentration of half-maximal effect.

SMILES	GPT2 inhibitor	HEK cytotox	FLuc inh	NPR1 antag	NIH3T3 tox
O=C(O)C1Cc2nc[nH]c2CN1C(=O)c1cccc(-n2cccn2)c1 (centres undefined)	-14%	-7%	i	3%	-11%
O=C1c2c(nc(CNc3cccnc3)n2Cc2ccccc2)NCCN1Cc1ccccc1	1%[88.5 µM]	u	i	-17%[70.6 µM]	u
Cc1nn(Cc2ccccc2)c(C)c1[C@@H]1C=C[C@@H](NC(=O)Nc2cccc(C#N)c2)C1	-40%[88.5 µM]	71µM*	i	-2%[70.6 µM]	u
O=C(C1CCN(c2nccc(Nc3ccccc3Cl)n2)CC1)N1CCC(Cc2ccccc2)CC1	-11%	25µM*	x	x	u
COC(=O)CN1CCOC(c2ccc3cc(OC)ccc3c2)C1 (centres undefined)	-9%	u	i	0%	u
CNC(=O)CCn1ncc2cc(OCc3ccccc3-c3cc(F)ccc3C)ccc21	4%[88.5 µM]	63µM*	u	-27%[70.6 µM]	79µM*
CN1C[C@@H](NC(=O)c2cnccn2)C[C@H]1c1nc(-c2ccc(OC(F)(F)F)cc2)no1	u	89µM*	i	-18%[70.6 µM]	u
COc1cccc(C(=O)NCCNC(=O)c2cccc(-c3ccc(C(F)(F)F)cc3)c2)c1	i	-21%	x	x	-31%
N#Cc1ccc2nc([C@H]3CCN(Cc4ccccc4)C3)[nH]c2c1	3%[88.5 µM]	50µM*	u	2%[70.6 µM]	40µM*
OC[C@@H]1CNC[C@H]1C1CCN(Cc2cccc(Cl)c2F)CC1	i	u	i	-5%	u
O=S(=O)(c1ccc2c(c1)CCC2)N1CCCCC1c1nc(CCOCC2CC2)no1 (centres undefined)	i	40µM*	i	-12%	28µM*
O=C(NCc1ccccc1F)c1ccc2c(c1)CN(Cc1ccncc1F)CCO2	i	45µM*	x	x	u
CC(O)CN1CC2(CCC1=O)CCN(C(=O)c1ccnn1C)CC2 (centres undefined)	-12%	-18%	i	14%	-11%
Cc1ccsc1CN1CCOc2cc([S+](=O)([O-])Nc3ccccc3)ccc2C1	3%[88.5 µM]	63µM*	i	u	45µM*
O=C(NCc1ccco1)C1CCN(C(=O)c2ncn3c2COC(c2ccc(F)cc2)C3)CC1 (centres undefined)	3%	2%	22µM*	-4%	0%
O=C(c1ccnc(-c2ccccc2-c2ccccc2)c1)N1CCCC1	i	u	i	1%	35µM*
CC1CCN(CC2CCCN(C(=O)c3ccncc3)CC2)CC1 (centres undefined)	1%	i	i	-4%	-20%
NS(=O)(=O)c1ccc(CNC(=O)C[C@H]2NC(=O)c3ccccc3NC2=O)cc1	i	10%	i	3%	i
COc1ccccc1CCC(=O)N1CCN(c2cc(-c3ccccc3)[nH]n2)CC1	-11%	u	i	-13%	u
CC(=O)Nc1ccc(CN2CCC(N3Cc4ccccc4C3=O)CC2)cc1	i	3%	x	x	2%
Fc1ccc(CN2CC[C@H](c3nc4ccccc4o3)C2)cc1F	-9%[88.5 µM]	u	u	-2%[70.6 µM]	-26%[138 µM]
CC1[C@@H](O)[C@@H](O)C2[C@]3(C)C(C[C@H]4OC(=O)[C@H](O)[C@]1(O)[C@@]24C)C(C)(O)C[C@H](O)[C@H]3O (some centres undefined)	i	x	x	x	x
COc1cc(CNC(=O)[C@@H]2C[C@H](c3ccc(F)cc3)N(Cc3csc(C)n3)C2)cc(OC)c1	u	u	i	-3%	u
Cc1cccc(O[C@H]2COCCN(c3nc4ccccc4s3)C2)n1	-4%[88.5 µM]	100µM*	50µM*	-16%[70.6 µM]	u
COC1CCOC2(CCN(C(=O)NCCc3ccccc3)CC2)C1 (centres undefined)	i	5%	28µM*	-3%	2%
SMILES	GPT2 inhibitor	HEK cytotox	FLuc inh	NPR1 antag	NIH3T3 tox
COc1ccc(C2=NOC3(CCN([S+](=O)([O-])c4ccccc4)C3)C2)cc1 (centres undefined)	-12%	45µM*	u	-15%	u
CC(C)c1ccc(CN2CC[C@@H]3OCC(=O)N(Cc4ccccc4)[C@H]3CC2)cc1	-25%[88.5 µM]	32µM*	i	u	35µM*
CCOc1ccccc1C(=O)N1CCN(C(=O)c2nnn3c2COC(c2ccccc2)C3)CC1 (centres undefined)	5%	u	i	0%	-18%
CN(Cc1ncc[nH]1)c1ccc(-c2nc(CCCc3ccccc3)no2)cn1	-12%	45µM*	u	u	u
COCC1CN(C(C)=O)CC12CCN(Cc1cccc(Br)c1)CC2 (centres undefined)	i	79µM*	i	-19%	-18%
COc1cccc(-c2cc3c(=O)n(CCNC(=O)c4ccoc4)ccn3n2)c1	-7%	45µM*	u	-21%	-13%
Cc1ccc2nc([C@H]3CCN(Cc4ccc(C(F)(F)F)cc4)C3)[nH]c2c1	u	28µM*	i	u	35µM*
CN1CCN(C(=O)c2cc3c(s2)CCN(C(=O)c2ccc(Cl)cc2)C3)CC1	-8%	u	i	0%	u
Cc1ccccc1N1CCN(C(=O)c2cc3c(s2)CCN(C(=O)c2ccccc2)C3)CC1	0%	-7%	i	-2%	i
CC1(C(=O)NCCN2CCOCC2)CCCc2cnc(NCc3ccccc3)nc21 (centres undefined)	-18%[88.5 µM]	-5%[172 µM]	i	0%[70.6 µM]	u
CCOc1ccc(C(=O)N2CCN(c3cc(-c4ccccc4)[nH]n3)CC2)cc1OCC	-6%	u	i	-17%	u
COCCCNC(=O)N1CCCC(c2[nH]ccc2C(N)=O)C1 (centres undefined)	1%	0%	i	5%	i
COc1cccc(-c2cc(C(=O)N3CCC(Cc4ccccc4)CC3)c3cnn(C)c3n2)c1	x	45µM*	x	x	u
C(Cc1noc(C2CNC2)n1)OCC1CC1	-6%	11µM*	i	-30%	16µM*
Cc1nn(-c2ccc(F)cc2)c(Oc2ccccc2F)c1CCC(=O)NC(C)C	1%	u	i	-25%	u
Cn1ncc2c(C(=O)NCCc3ccccc3)cc(C(C)(C)C)nc21	1%	u	x	x	u
CCNC(=O)Nc1ccc2c(c1)CN(Cc1ccc(Cl)cc1)C(=O)C(C)O2 (centres undefined)	i	u	i	-25%	u
COc1cccc(CNC(=O)Nc2cccn3nc(C)nc23)c1	-1%	-2%	i	1%	-15%
CC1=C[C@@H](CN2CCN(c3cnccn3)CC2)[C@H](C(C)C)C[C@H]1Cc1nnc(-c2cccnc2)o1	u	35µM*	i	u	u
CCCC1(CO)CCCN(Cc2cnc(-c3ccccn3)nc2)C1 (centres undefined)	i	u	i	-2%	-21%
CN1Cc2cccn2CC1CNC(=O)c1cc(CN2CCOCC2)on1 (centres undefined)	-25%	-8%	i	-8%	-17%
COc1ccc(OCc2nnc(C(=O)N3CCC[C@@H]3c3nc4ccccc4[nH]3)n2-c2ccccc2)cc1	-5%	-11%	i	4%	11µM*
